Source: PubChem BioAssay (National Center for Advancing Translational Sciences (NCATS))
An excerpt weighted towards active compounds, which were near 10% of everything screened.
HP1b chromo inh – HTS for Inhibitors of HP1-beta Chromodomain Interactions with Methylated Histone Tails; Chromobox protein homolog 1 (Homo sapiens), P83916; AlphaScreen HP1-beta / biotin-H3K9me3 peptide binding; Potency, µM (series often up to 114 µM), for inactives: at the highest dose activity change, negative = inhibition, most hits filed as inhibitors; actives 0.56% (n = 390,000); AID 540317, 2011; further: nearly all actives have a fitted effect of over 70% in size
Target sequence (P83916 whole entry, looked up): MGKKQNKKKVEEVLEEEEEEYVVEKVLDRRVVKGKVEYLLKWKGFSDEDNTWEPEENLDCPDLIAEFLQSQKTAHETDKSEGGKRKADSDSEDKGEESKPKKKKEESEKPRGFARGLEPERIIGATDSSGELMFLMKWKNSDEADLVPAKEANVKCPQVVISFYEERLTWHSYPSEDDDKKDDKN
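HP1-beta protein (50 nM final) preincubated 30 min at room temperature with biotinylated H3(1-18)K9me3 peptide (50 nM) in PBS pH 7.4, 0.01% Tween-20, then compound added for 30 min. AlphaScreen streptavidin donor/nickel chelate acceptor beads (10 ug/mL final), 30 min dark, luminescence read.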
BAZ2B block – qHTS Assay for Inhibitors of BAZ2B; Bromodomain adjacent to zinc finger domain protein 2B (Homo sapiens), Q9UIF8; AlphaScreen BAZ2B-H3K14Ac peptide displacement; Potency, µM (doses to about 114 µM), for the others: at the highest dose activity change, negative = inhibition, actives largely listed as inhibitors; actives 4.4% (n = 360,000); further: on the % scale 0 is the no-effect control and ±100 the full control effect; nearly all actives have a fitted effect of over 60% in size
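Complex of BAZ2B and biotin-H3K14Ac (50 nM apiece) forms over 30 min at RT, then faces library compounds up to 110 uM for another 30 min; AlphaScreen beads added, 20 min dark incubation, luminescence read.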
JMJD2A Tudor – qHTS Assay for Inhibitors of JMJD2A-Tudor Domain; Potency, µM (titrated, usually from 114 µM), without a hit: top-dose activity change, negative = inhibition, most hits filed as inhibitors; AlphaScreen JMJD2A-Tudor / H3K4me3 peptide binding; Lysine-specific demethylase 4A (Homo sapiens), O75164; AID 504339, 2011; actives 4.4% (n = 390,000); further: on the % scale 0 is the no-effect control and ±100 the full control effect; nearly all actives have a fitted effect of over 50% in size
GLS inh – qHTS for Inhibitors of Glutaminase (GLS); GLS enzymatic activity, qHTS titration; Glutaminase kidney isoform, mitochondrial (Homo sapiens), O94925; Potency, µM (series often up to 45.5 µM), without a hit: at the highest dose activity change, negative = inhibition, usual class: inhibitors; AID 624170, 2012; actives 0.21% (n = 410,000); further: on the % scale 0 is the no-effect control and ±100 the full control effect
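Compounds were pin-transferred onto hKGA, after which L-glutamine (1 mM solution) and a detection mix of glutamate oxidase, HRP and Amplex Red were added. Initial and 30 min RT fluorescence reads were collected.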
G9a inh – qHTS Assay for Inhibitors of Histone Lysine Methyltransferase G9a; Potency, µM (series often up to 102 µM), without a hit: top-dose activity, negative = inhibition, most hits filed as inhibitors; actives 8.8% (n = 350,000); AID 504332, 2011; G9a H3K9 monomethylation, AlphaScreen, 2 h; further: on the % scale 0 is the no-effect control and ±100 the full control effect; nearly all actives have a fitted effect of over 75% in size
Target sequence (Q96KQ7 913-1193 limits assumed): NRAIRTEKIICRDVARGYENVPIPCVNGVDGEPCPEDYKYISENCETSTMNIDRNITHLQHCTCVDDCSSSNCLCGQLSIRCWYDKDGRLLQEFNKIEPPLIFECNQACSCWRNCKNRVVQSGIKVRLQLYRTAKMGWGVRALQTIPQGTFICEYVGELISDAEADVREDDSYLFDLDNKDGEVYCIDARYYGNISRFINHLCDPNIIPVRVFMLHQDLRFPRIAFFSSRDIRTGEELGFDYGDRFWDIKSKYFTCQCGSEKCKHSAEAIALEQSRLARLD
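Step 1: enzyme (final 20 nM) with compound, 15 min RT. Step 2: substrate peptide 500 nM and SAM 20 uM, 2 h RT. Step 3: anti-H3K9me1 antibody and AlphaScreen beads, 10 min, then plate read.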
Numbers without * were called inactive; ? = inconclusive; · = no result given; [ ] = another dose, or the depositor's remark. The call rests on the fitted dose curve; in most records, active means well fitted curve in the direction sought with a large enough effect; inconclusive means small, poorly fitted or top-dose-only effect, or another doubt; inactive means no such curve, though single readings can be large; an effect the other way counts as inactive or inconclusive. Potency means the concentration at half of the fitted maximal effect.

SMILES	HP1b chromo inh	BAZ2B block	JMJD2A Tudor	GLS inh	G9a inh
CCCCCCCCCc1nc2sc3c(c2c(=O)n1NC(=O)c1ccccc1[N+](=O)[O-])CC(C)(C)OC3	-0.8%	-35.5%	?	1.1%	70.8µM*
COc1ccc(/C=N/Nc2nc(-c3ccc(C)cc3)c(NC(C)=O)s2)cc1OC	?	?	-33.3%	88.8%	·
O=C(O)c1cnn2c1C(=O)N(Cc1cccs1)CC2	31.6µM*	22.4µM*	?	0.0%	39.8µM*
COc1ccc2[nH]c(C)c(C(=O)CN3CCN(C(=O)c4ccco4)CC3)c2c1	15.7%	0.9%	-16.7%	-5.2%	50.1µM*
CC(=O)Nc1sc(N/N=C/c2ccc(N(C)C)cc2)nc1-c1ccc(C)cc1	?	28.2µM*	44.7µM*	7.6%	8.91µM*
CCNC(=O)NC(=O)C(C)OC(=O)c1cccn1C (centres undefined)	21.3%	-1.3%	-15.0%	-0.2%	17.7%
O=C1CCN(Cc2ccccc2)S(=O)(=O)c2ccc(C(F)(F)F)cc21	91.2%	9.3%	14.3%	0.5%	-8.5%[2.33 µM]
COc1ccc(N=CC=C2OC(C)(C)C(C)(C)O2)cc1OC	40.1%	?	-25.6%	2.0%	31.6µM*
CCOc1ccc(CCNC(=O)CSc2n[nH]c(N)n2)cc1OCC	?	-23.3%	17.8µM*	-2.2%	8.91µM*
CCSc1ncc(Cl)c(C(=O)N2CCN(c3ccc(OC)cc3)CC2)n1	-18.4%	?	?	15.5%	14.1µM*
COc1ccc2nc(C)cc(SCC(NC(C)=O)C(=O)OC(C)C)c2c1 (centres undefined)	48.6%	-2.2%	-5.7%	-0.5%	39.8µM*
CC1=C(SCCC#N)S/C(=C2\SC(C)=C(SCCC#N)S2)S1	?	-32.4%	56.2µM*	10.9%	1.26µM*
Cc1ccc(C)c(OCC(=O)Nc2c(C)n(C)n(-c3ccccc3)c2=O)c1	23.6%	1.1%	-14.8%	1.4%	0.5%[12.7 µM]
Cc1c(C(=O)N(Cc2ccccc2)Cc2cccs2)cnn1-c1ccc(Cl)cc1	40.9%	15.4%	-1.4%	17.4%	92.5%
Cc1cccc(N2CCN(CCNC(=O)c3cc4c(s3)CS(=O)(=O)C4)CC2)c1C	13.4%	-16.8%	-29.7%	36.2%	-30.2%
Cc1ccc(OCCc2csc(N)n2)cc1	19.2%	-29.8%	-19.2%	23.6%	?
CC1=C(C(=O)OCc2ccccc2)C(c2ccccc2Cl)NC(=O)N1CCCC(=O)O (centres undefined)	31.2%	-33.5%	-1.4%	3.0%	-11.0%
O=C(c1ccccc1)N1CCC(=O)N(C(CO)Cc2ccccc2)CC1 (centres undefined)	21.8%	·	-16.4%	-7.3%	·
C[C@H](NC(=O)c1nc[nH]c1C(=O)N1CCNCC1)C(=O)OCc1ccccc1	9.2%	56.2µM*	35.5µM*	-10.1%	-7.4%[2.33 µM]
Cc1cc(Cl)c2oc(C(=O)N3CCCCC3CCN3CCCC3=O)c(C)c2c1 (centres undefined)	17.6%	50.1µM*	-15.4%	1.5%	·
CC(C)N1C(=O)NC2(c3ccccc3)N(C)C(=O)N(C)C12c1ccccc1 (centres undefined)	39.2%	-2.5%	4.3%[57.1 µM]	16.8%	24.6%
O=c1cc(O)c2sc(Nc3ccc(F)c(Cl)c3)nc2[nH]1	5.2%	-31.5%	-14.4%	?	28.2µM*
O=C(CSc1nnc(NC(=O)C2CC(=O)N(c3ccccc3)C2)s1)NCC1CCCO1 (centres undefined)	38.9%	-2.0%	-7.4%	0.7%	39.8µM*
CCN(CC)S(=O)(=O)c1ccc(N2CCOCC2)c(NC(=O)CC(C)(C)C)c1	5.1%	12.4%	-28.1%	-5.1%	79.4µM*
O=C(COc1nncc2ccccc12)Nc1ccc(Br)cc1F	27.8%	-3.7%	-11.0%	-4.1%	5.1%
SMILES	HP1b chromo inh	BAZ2B block	JMJD2A Tudor	GLS inh	G9a inh
Cc1c(Cl)c(C(F)F)nn1CC(=O)NC1C(=O)N2C(C(=O)O)=C(CSc3nnnn3C)CSC12 (centres undefined)	6.5%	-38.1%	-29.6%	-12.8%	28.2µM*
CCCCOc1ccc(C2C(C(=O)c3cccs3)=C(O)C(=O)N2CCN2CCOCC2)cc1 (centres undefined)	27.1%	-6.9%	-16.8%	3.9%	·
COc1ccc(CN2CCN(C(=O)c3ccccc3C(=O)c3ccccc3)CC2)cc1F	·	·	·	9.4%	·
CC(=O)Nc1nc(C)c(-c2csc(Nc3cccc([N+](=O)[O-])c3)n2)s1	34.9%	-1.9%	-7.9%	1.6%	20.3%[59 µM]
COc1ccc(-c2cc(-c3ccc(Cl)cc3)c(C#N)c(SCC(=O)O)n2)cc1	?	?	79.4µM*	?	?
CC(=O)N1CCc2cc(S(=O)(=O)CCC(=O)N3CCN(c4cccc(C)c4C)CC3)ccc21	26.2%	·	-5.3%	12.7%	-1.8%[59 µM]
CC1=Nc2ccccc2/C1=C/c1c(N)n2c(S(=O)(=O)C(C)C)nsc2nc1=O	3.8%	?	-19.9%	0.0%	13.0%
CC(C)c1ccc(NC(=S)NNC(=O)c2cccnc2)cc1	13.6%	2.0%	-24.2%	11.3%	31.6µM*
S=C1NCCc2ccccc2C1c1ccccc1 (centres undefined)	?	44.7µM*	-32.5%	8.4%	?
Cc1cccc(-n2c(C)cc(/C=C3\NC(=O)NC3=O)c2C)c1	-3.0%	?	-27.4%	-15.9%	44.7µM*
CCOc1ccc2cc(C3CC(c4ccco4)=NN3S(=O)(=O)c3ccccc3)c(Cl)nc2c1 (centres undefined)	-7.4%	?	-34.2%	10.4%	10µM*
O=[N+]([O-])c1ccc(Cl)c(/C=N/n2c(COc3ccccc3)n[nH]c2=S)c1	?	-8.8%	50.1µM*	10.8%	8.91µM*
Cc1cccc(CNC(=O)c2ccc3c(c2)N(C)C(=O)C2CCCCN32)c1 (centres undefined)	10.2%[57 µM]	-12.7%	-19.5%	5.1%	-17.1%[59 µM]
NS(=O)(=O)c1ccc(NC(=S)NC(=O)c2ccco2)cc1	5.6%	-20.2%	25.1µM*	2.7%	56.2µM*
Cc1[nH]c2ccc(C(=O)OC(C)C(=O)N(C)C3CCCCC3)cc2c1C (centres undefined)	?	56.2µM*	?	-1.6%	44.7µM*
C=CCc1ccc(OCCCNCc2ccccc2)c(OC)c1	?	50.1µM*	28.2µM*	1.2%	·
Cn1c(=O)c2c(nc(SCCCC#N)n2Cc2c(F)cccc2Cl)n(C)c1=O	46.5%	6.6%	-21.8%	-0.7%	?
Cc1[nH]c2ccc(C(=O)OC(C)C(=O)N(C)c3ccccc3)cc2c1C (centres undefined)	?	50.1µM*	?	2.9%	0.9%[0.501 µM]
CCOC(=O)c1c(NC(=O)C(C)Sc2cn(CCNC(=O)c3ccccc3OC)c3ccccc23)sc2c1CCC2 (centres undefined)	2.6%	8.91µM*	-31.0%	6.7%	?
CC1(C)CC(=O)C=C(Nc2ccc(O)c(C(=O)O)c2)C1	41.4%	-19.3%	-28.6%	19.4%	44.7µM*
O=C(O)C1CCN(C(=O)c2cccc3ccccc23)CC1	14.1%	-1.6%	3.5%	2.7%	9.7%
FC(F)(F)c1ccc(-c2nc(=S)[nH][nH]2)cc1	23.6%	-19.1%	22.4µM*	-18.4%	3.55µM*
